According to PubChem BioAssay (NCI):
“And” between values parts separate entries of the source, which are not always exact repeats. Equal entries are not always repeated. The panel holds about 83,000 compounds, 20% with a hit somewhere; the sample as a whole holds those more often.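 Activity criterion: percent growth below 10, measured after cells in 96-well plates were exposed to a single compound concentration for 48 hours.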 Values without a mark were called inactive.

The molecules below were run on OVCAR-4 ovarian (assay: NCI-60 one-dose screen, 48 h (100 = growth as untreated, 0 = no growth, -100 = all killed)). Settings: 10 µM unless noted.
Protocol: Growth inhibition of the OVCAR-4 human tumor cell line is measured as a screen for anti-cancer activity. Cells are grown in 96 well plates and exposed to the test compound for 48 hours. Compounds are tested at a single concentration, which is 10^-5 M for most compounds. The reported endpoint is percent growth (GI% or GIPRCNT), where numbers from 0 - 100% represent growth inhibition, and numbers from -100% - 0 represent cell death. For example, a value of 40 represents 60% growth inhibition. A value of 0 means no net growth occurred over the course of the experiment. A value of -40 indicates 40% of cells at the beginning of the experiment died by the end of the experiment. A value of -100 means all cells are dead at the end of the experiment.
NCI-60 Human Tumor Cell Lines Screen was performed using the standard one-dose NCI protocol, which is described in more detail at https://dtp.cancer.gov/discovery_development/nci-60/default.htm.
Compounds with GIPRCNT values below 10 were considered active. Activity score was based on GIPRCNT using the following formula: […]
Score is 0 for GIPRCNT values of 100 or above, 50 for GIPRCNT values of 0, and 100 for GIPRCNT values of -100.

SMILES	growth
CCOC(=O)c1ccc(C(=N)N)cc1	107%
COc1cc(C2c3cc4c(cc3C(OC(=O)C[n+]3ccccc3)C3COC(=O)C23)OCO4)cc(OC)c1OC (stereo not given)	41.5%
O=C1c2ccccc2CN1c1ccccc1	99.3%
CC(=O)c1cc2ccccc2o1	114%
Cc1cccc(Cl)c1N	117%
CC1NC(C)c2ccc3ccccc3c2O1 (stereo not given)	111%
Cc1cc(=NO)cc(C)n1O	106%
OCCSc1ccc(Cl)cc1	104% and 99.9%
O=c1[nH]nnc2cc(Cl)ccc12	124% and 98.8%
O=C(O)C#Cc1ccc(Cl)cc1	97.5%
CSc1nc(N)c(N)c(N)n1	103%
Oc1cccnc1CN1CCOCC1	94.9%
O=C(Nc1ccccc1)OCC(CN1CCCCC1)OC(=O)Nc1ccccc1 (stereo not given)	76.4% and 104%
Clc1ccc2sc(-c3ccccc3)nc2c1	81.5%
CC1(C)OC(=O)C(=Cc2ccc(C#N)cc2)C(=O)O1	115% and 98.3%
COc1cc(Cl)ccc1C	76.4%
COC(=O)c1nc(=S)[nH]c(C(=O)OC)c1C(=O)c1ccc(OC)cc1	112%
NCCCCCC(=O)O	116% and 103%
COC(=O)CCOc1ccccc1	92.8%
CCOC(=N)c1ccc(C(=N)OCC)cc1	106%

SMILES	growth
COc1ccc2oc3c(ccc[n+]3C)c(=O)c2c1	108%
CC(C)(C(=O)c1cccnc1)c1cccnc1	110% and 118%
COc1ccc(/C=C/C(=O)O)cc1OC	105% and 113%
CCN(CC)CCO/N=C1\CC(c2ccc(OC)c(OC)c2)Oc2ccccc21 (stereo not given)	96.5%
COCCNC(C)=O	104%
Nc1c(S(=O)(=O)O)cc(Br)c2c1C(=O)c1ccccc1C2=O	101% and 111%
OCc1cccc(F)c1	113%
O=C(c1ccccc1)C1(Br)CCCCC1	105%
CCn1c2ccc(N(C)C)cc2c2cc(N(C)C)ccc21	24.9%
COC(=O)c1nc(=S)[nH]c(C(=O)OC)c1C(=O)c1ccccc1	106%
COc1ccc(C(=O)C(O)c2ccc(OC)cc2)cc1 (stereo not given)	103% and 102%
O=[N+]([O-])c1ccc(NC2CCCCC2)nc1	109%
CCCCCCCCCCCCCCCCC(=O)O	106%
NC(=O)Cc1nc(O)cc(=O)[nH]1	113%
CCNC1=CC(=O)c2ncccc2C1=O	47.1%
O=c1[nH]c(=S)[nH]n1C(=S)n1[nH]c(=S)[nH]c1=O	112%
CC(CN(C)C)CN1c2ccccc2Sc2ccccc21 (stereo not given)	88.1% and 102% and 84%
S=c1ccc2ccccc2[nH]1	104% and 108%
COC1C(OC(N)=O)C(O)C(Oc2ccc3c(O)c(NC(=O)c4ccc(O)c(CC=C(C)C)c4)c(=O)oc3c2C)OC1(C)C (stereo not given)	111% and 98.9%
CC1OS(=O)OC1C (stereo not given)	104% and 100%
